# In the library only some 19% were active in any assay of this set; here they are far more common.
# TDP1 cell noCPT: qHTS for Inhibitors of human tyrosyl-DNA phosphodiesterase 1 (TDP1): qHTS in cells in absence of CPT. DT40 Tdp1-/- hTDP1 cells, no CPT, ATP luminescence, 48 h. Potency, µM (highest dose often 46.2 µM), inactives show top-dose activity change, negative = growth inhibition, hits mostly inhibitors. 420,000 compounds, 15% hits; also: potency is read from the fitted curve at half-maximal effect; % is scaled to controls: 0 for no effect and ±100 for the full control effect; nearly all actives have a fitted effect of over 55% in size
#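 Chicken DT40 Tdp1-/- cells complemented with human TDP1, screened without camptothecin (DMSO vehicle only), 400 cells/well. Compounds pin-transferred, cells incubated at 37 °C for at least 48 hr. Growth read as ATP-dependent luminescence (CellTiter-Glo, 30 min at RT).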
# TGFb inhibitor: inhibitors of TGF-b signaling; Potency, µM (series often up to 46.1 µM), without a hit: at the top dose activity, negative = inhibition, hits mostly inhibitors; 410,000 compounds, 1.2% hits; AID 588855; HepG2 CAGA-GFP TGF-b/SMAD3 reporter, GFP fluorescence, 18 h; TGF-beta stimulated, 500 pg/mL final; also: potency is read from the fitted curve at half-maximal effect; % is scaled to controls: 0 for no effect and ±100 for the full control effect; nearly all actives have a fitted effect of over 65% in size
#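 HEPG2 CAGA-GFP, 1000 cells/well; 2 h settle, 37 C; cpd via pin tool; TGF-b 500 pg/mL final; 18 h, 37 C; GFP imaging ex488/em500-530; %Activity normalised to -TGF-b and +DMSO controls; CRC fit, curve class.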
# IL1B secr inh: inhibitors of inflammasome signaling (IL-1 beta secretion); THP-1 LPS/ATP IL-1B secretion, AlphaLISA, 16 h; hits give low values; activity change, % at 57.5 µM; 360,000 compounds, 4.7% hits; in the data active = activity change below about -50%; inconclusive = mostly about -30% to -49%; also: % is scaled to controls: 0 for no effect and ±100 for the full control effect
#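 Secreted IL-1B measured by AlphaLISA bead assay after 16 h compound exposure of THP-1 cells; compounds (final up to 57.5 uM) added 1 h before LPS (250 ng/mL) and ATP (1.25 mM) stimulation; lower signal means less secretion.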
# S-ASM inh: inhibitors of human secretory acid sphingomyelinase; placental ASM, HMU-PC fluorogenic substrate, 60 min; 340,000 compounds, 0.006% hits; P17405; Potency, µM (highest dose often 57.5 µM), inactives show at the highest dose activity change, negative = inhibition, usual class: inhibitors; AID 504937; also: potency is read from the fitted curve at half-maximal effect
# Target sequence (P17405 47-631 limits assumed): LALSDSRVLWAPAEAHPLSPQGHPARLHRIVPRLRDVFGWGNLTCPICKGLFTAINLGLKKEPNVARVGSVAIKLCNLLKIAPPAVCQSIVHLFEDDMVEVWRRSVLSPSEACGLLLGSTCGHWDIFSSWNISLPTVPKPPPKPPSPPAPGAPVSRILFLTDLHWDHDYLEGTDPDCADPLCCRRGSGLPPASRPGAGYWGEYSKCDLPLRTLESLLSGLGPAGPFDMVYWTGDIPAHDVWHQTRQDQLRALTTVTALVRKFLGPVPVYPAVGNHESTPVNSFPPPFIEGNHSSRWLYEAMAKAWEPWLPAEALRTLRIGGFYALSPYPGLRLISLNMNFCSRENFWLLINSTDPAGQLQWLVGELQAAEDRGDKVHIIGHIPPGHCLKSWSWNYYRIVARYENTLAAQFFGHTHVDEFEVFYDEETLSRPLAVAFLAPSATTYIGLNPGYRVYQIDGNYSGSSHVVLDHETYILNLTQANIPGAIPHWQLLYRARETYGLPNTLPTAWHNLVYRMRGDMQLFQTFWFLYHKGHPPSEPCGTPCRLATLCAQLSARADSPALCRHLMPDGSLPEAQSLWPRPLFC
#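 HMU-PC0 cleavage (9 uM final) by human placental ASM, 60 min at 37 °C following 10 min compound exposure at RT; stopped at pH 10, fluorescence Ex 386/Em 447 nm.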
# HepG2 viability: counter-screen for TGF-b inhibitors: cytotoxicity in HepG2 cells. HepG2 CAGA-GFP viability, ATP luminescence, 18 h. Potency, µM (highest dose often 46.1 µM), without a hit: at the top dose activity change, negative = cytotoxicity, hits mostly cytotoxic. 410,000 compounds, 0.76% hits; also: potency is read from the fitted curve at half-maximal effect
#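 CellTiter-Glo luminescence gave cytotoxicity after 18 hours at 37 degrees C. The cells were HepG2 CAGA-GFP in 1% FBS DMEM, stimulated with 500 pg/mL TGF-beta after compound addition. %Activity was normalised to no-cell wells (complete cell-killing) and DMSO (no toxicity), and curves were fitted and classified.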
# DT40 TDP1 CPT: growth inhibition of DT40 Tdp1-/-;hTDP1 cells with camptothecin (screen for TDP1 inhibitors); chicken DT40 Tdp1-/-;hTDP1 cells + 20 nM CPT, ATP luminescence, 48 h; Potency, µM (highest dose often 46.2 µM), without a hit: at the top dose activity change, negative = growth inhibition, usual class: inhibitors; 420,000 compounds, 12% hits; also: potency is read from the fitted curve at half-maximal effect; % is scaled to controls: 0 for no effect and ±100 for the full control effect; nearly all actives have a fitted effect of over 55% in size
#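 Chicken DT40 Tdp1-/- cells stably complemented with human TDP1 were seeded at 400 cells/well in medium containing 20 nM camptothecin, exposed to pin-transferred compounds, and grown at 37 °C for at least 48 hr. Viability was read as ATP luminescence.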
# The depositor's hits bear a star; ? = inconclusive; nt = not tested or not shown; [ ] = another dose, or the depositor's remark. Unless noted, calls follow the shape of the dose curve; as a rule, active = well fitted curve in the direction sought with a large enough effect; inconclusive = small, poorly fitted or top-dose-only effect, or another doubt; inactive = no such curve, though single readings can be large; an effect the other way counts as inactive or inconclusive.
SMILES,TDP1 cell noCPT,TGFb inhibitor,IL1B secr inh,S-ASM inh,HepG2 viability,DT40 TDP1 CPT
O=C(NCCCN1CCOCC1)c1ccc2c(c1)N(Cc1cccc(Cl)c1)C(=O)c1ccccc1S2,23.1µM*,?,nt,nt,11.2µM*,?
O=S(=O)(c1ccccc1)N1CCN=C1SCc1cccc(Cl)c1,20.6µM*,12.6µM*,0.0,-4.5%,-7.5%,?
COc1ccccc1NS(=O)(=O)c1cccc(C(=O)N2CCN(C/C=C/c3ccccc3)CC2)c1,20.6µM*,?,-0.8,5.4%,13.4%,20.6µM*
COc1ccccc1NC(=O)Cn1nc(C)n2cccc2c1=O,-9.7%,-15.2%,0.3,-4.9%,-9.0%,-5.2%
COc1ccc2cc(C(=O)C3CCCN(C(=O)/C=C/c4ccccn4)C3)ccc2c1 (stereo not drawn),20.6µM*,0.0%,-12.7,3.0%,12.6µM*,?
Cc1cccc(NC(=O)NNC(=O)c2ccccn2)c1,-25.8%,18.8%,-11.9,-3.4%,-1.6%,-2.3%
CCOc1ccc(S(=O)(=O)Nc2cccc(-c3ccc(OCC)nn3)c2)cc1,16.4µM*,0.0%,nt,nt,-25.3%,11.6µM*
COc1ccc(CCNC(=O)c2cc3c(=O)n4cccc(C)c4nc3n(CC3CCCO3)c2=N)cc1 (stereo not drawn),10.3µM*,5.2%,-11.3,363.3%,-3.6%,3.26µM*
O=C(c1ccco1)N1CCN(c2nc3c(F)cc(F)cc3s2)CC1,?,-18.9%,nt,nt,-19.9%,?
CCOc1ccc(S(=O)(=O)n2cnc(C)c2)cc1,-29.1%,2.4%,14.3,2.9%,-5.2%,?
O=C(NCc1cccc(Cl)c1)c1ccc(-c2cccnc2)c2ccoc12,?,7.3%,-14.5,nt,-3.0%,?
CCOc1ccccc1NC(=O)c1c(NCc2sccc2C)sc2c1CCCCC2,14.6µM*,?,nt,nt,-34.6%,8.2µM*
CCCCn1c(N)c(N(CCOC)C(=O)CN(C)CC(=O)Nc2ccc(Cl)c(Cl)c2)c(=O)[nH]c1=O,?,-11.6%,?,17.7%,-82.6%,18.4µM*
O=C(NCCc1ccc(C(F)(F)F)cc1)C1CCC(=O)N(CCCN2CCCC2=O)C1 (stereo not drawn),1.4%,-1.4%,14.7,-0.2%,-52.9%,-19.3%
COc1ccc(NC(=O)Cn2c(SCc3c(F)cccc3Cl)nc3ccncc32)cc1OC,-19.8%,?,nt,nt,-10.9%,-25.7%
CNc1ccc(Br)cc(C(=O)/C=C/c2cccc(OC)c2)c1=O,7.31µM*,?,-100.9*,-6.5%,-56.9%,13µM*
CC(=O)O[C@@H]1[C@@H](O)[C@@H](O)[C@H](Oc2c(-c3ccc(O)cc3)oc3c(CC=C(C)C)c(O)cc(O)c3c2=O)O[C@H]1C,?,?,-9.3,-24.0%,-71.9%,?
CN(C(=O)COc1ccc(Cl)cc1Cl)C1(C)CCS(=O)(=O)C1 (stereo not drawn),-21.6%,?,-8.4,nt,7.6%,-5.8%
CC[N+]1(CC(=O)c2ccc(Cl)cc2)CCCCC1,-0.5%,0.5%,nt,nt,2.6%,7.7%
CC1SC(c2ccc(F)cc2)N(CCc2ccccc2)C1=O (stereo not drawn),23.1µM*,-3.6%,-5.0,-0.6%,-22.5%,0.5%
CCOC(=O)C[C@H]1c2ccccc2S(=O)(=O)N1Cc1cccc(C(F)(F)F)c1,12.6µM*,-17.9%,22.6,-0.3%,-21.8%,?
COc1ccc(/C(C)=N/NC(=O)CNC(=O)c2ccncc2)c(OC)c1,15.8%,-9.1%,-16.1,0.9%,-6.7%,1.6%

# Screens (PubChem BioAssay)
